A number with no mark means an inactive call.

These results are taken from PubChem BioAssay.

The nature of the experiment: forskolin-driven CRE-LacZ activity in PC12 – cell-based, CRE-LacZ reporter, forskolin-stimulated, primary screen (AID 1146).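 Note: PC12 cells with 6xCRE LacZ reporter stimulated by forskolin 10 µM; beta-galactosidase reporter signal reflecting CREB driven transcription.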 To be noted: luminescence, 4.5 h, higher = more signal, called active from +8 up or from −8 down.
Regarding `O=C1[C@H]2[C@H]3[C@H](O)[C@H](O)CC(=NO[C@@H]4O[C@H](CO)[C@@H](O)[C@H](O)[C@H]4O)[C@H]3CC[C@H]2C(=O)N1c1ccc(F)cc1F`, the z-score is -0.0522. Regarding `CC(=O)OC[C@H]1O[C@@H](ON=C2[C@H]3CCn4c(=O)n(-c5ccccc5)c(=O)n4[C@H]3[C@H](O)[C@@H]3O[C@H]23)[C@H](OC(C)=O)[C@@H](OC(C)=O)[C@@H]1OC(C)=O`, the z-score was 0.265.

Regarding `C#CCCCON=C1C[C@@H](O)[C@@H](O)[C@@H]2[C@@H]3C(=O)N([C@@H](C)c4ccccc4)C(=O)[C@@H]3CC[C@@H]12`, the z-score was 0.227. Regarding `O=C1[C@H]2[C@H]3[C@H](O)[C@H](O)CC(=NOC[C@@H](O)COCc4ccco4)[C@@H]3CC[C@H]2C(=O)N1C1CCCCC1`, the z-score is 0.148. To `C[C@]12CCC3c4ccc(OCC5CO5)cc4CCC3C1CC[C@@H]2O` (some centres undefined) belongs 0.806; to `CCOC(=O)CCN1C(=O)[C@H]2[C@H]3[C@H](O)[C@H](O)CC(=NO[C@@H]4O[C@H](CO)[C@@H](O)[C@H](O)[C@H]4O)[C@H]3CC[C@H]2C1=O`, 0.497; to `C=CCOCC1CN2[C@@H](CC[C@@H](C)[C@@H]2c2ccc(Br)cc2)C(=O)O1` (some centres undefined), -0.0565. Consider `CO[C@H]1COC(=O)[C@H](C)COC(=O)[C@@H](OCc2ccccc2)C=C[C@@H]1C`, for which the z-score was -0.786.

On to `CC(C)=NOC(C)CN1CCCc2nc(C)c(C)cc21` (centres undefined), for which the z-score is -0.263.
